Source: PubChem BioAssay (National Center for Advancing Translational Sciences (NCATS))
An excerpt weighted towards active compounds, which were near 2.8% of everything screened.
PI5P4K alpha inh = inhibitors of human PI5P4K alpha; 330,000 compounds, 1.2% hits; P48426; max response, %; PI5P4Kalpha enzyme, ADP-Glo luminescence, 60 min; active compounds read low; active means max response of -50% or lower; inconclusive means between -30% and -50%; inactive means -30% or higher; further: value at the top dose of about 77 µM; on the % scale 0 is the no-effect control and ±100 the full control effect
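ADP-Glo luminescence end-point after a 60 min room-temperature kinase reaction. PI5P4Kalpha and substrate in HEPES pH 7.4 buffer with EGTA, 0.1% CHAPS and 5% DMSO; ATP at 5 microM final.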
POLB inh = inhibitors of human DNA polymerase beta. P06746. Pol beta primer extension/strand displacement, fluorescence kinetic. Potency, µM (doses to about 114 µM), for inactives: top-dose activity change, negative = inhibition, usual class: inhibitors. 340,000 compounds, 1.3% hits. AID 485314; further: potency means the concentration at half of the fitted maximal effect; on the % scale 0 is the no-effect control and ±100 the full control effect
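Pol beta (10 nM) was preincubated with compound for 15 min at room temperature. The reaction was then started with 50 nM substrate and read immediately and after a further 10 min at room temperature.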
FEN1 inhibitor = blocks human flap endonuclease 1; AID 588795; Recombinant FEN1 flap cleavage, fluorescence, 15 min; Potency, µM (highest dose often 114 µM), for inactives: at the highest dose activity change, negative = inhibition, hits mostly inhibitors; 390,000 compounds, 0.35% hits; further: potency means the concentration at half of the fitted maximal effect; on the % scale 0 is the no-effect control and ±100 the full control effect; nearly all actives have a fitted effect of over 65% in size
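Quantitative HTS format: each compound was titrated, incubated with 10 nM nuclease for 15 min at room temperature, then challenged with flap substrate at 50 nM final. Signal change over 15 min gave concentration–effect curves.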
Pol kappa inh-1 = inhibitors of human DNA polymerase kappa | Potency, µM (series often up to 107 µM), inactives show at the highest dose activity, negative = inhibition, usual class: inhibitors | AID 588579 | purified Pol kappa, fluorescent DNA synthesis assay, 10 min | Q9UBT6 | 400,000 compounds, 0.53% hits; further: potency means the concentration at half of the fitted maximal effect; on the % scale 0 is the no-effect control and ±100 the full control effect
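First, compounds were pin-transferred onto 10 nM Pol kappa. After 15 min at room temperature, substrate was added to 50 nM final. Fluorescence was then measured kinetically at 0 and 10 min.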
Pol eta inh-1 = inhibitors of human DNA polymerase eta | Q9Y253 | recombinant Pol eta, fluorescent DNA replication assay | Potency, µM (titrated, usually from 114 µM), without a hit: at the highest dose activity change, negative = inhibition, most hits filed as inhibitors | 390,000 compounds, 1.2% hits; further: potency means the concentration at half of the fitted maximal effect; on the % scale 0 is the no-effect control and ±100 the full control effect
Target sequence (Q9Y253 whole entry, looked up): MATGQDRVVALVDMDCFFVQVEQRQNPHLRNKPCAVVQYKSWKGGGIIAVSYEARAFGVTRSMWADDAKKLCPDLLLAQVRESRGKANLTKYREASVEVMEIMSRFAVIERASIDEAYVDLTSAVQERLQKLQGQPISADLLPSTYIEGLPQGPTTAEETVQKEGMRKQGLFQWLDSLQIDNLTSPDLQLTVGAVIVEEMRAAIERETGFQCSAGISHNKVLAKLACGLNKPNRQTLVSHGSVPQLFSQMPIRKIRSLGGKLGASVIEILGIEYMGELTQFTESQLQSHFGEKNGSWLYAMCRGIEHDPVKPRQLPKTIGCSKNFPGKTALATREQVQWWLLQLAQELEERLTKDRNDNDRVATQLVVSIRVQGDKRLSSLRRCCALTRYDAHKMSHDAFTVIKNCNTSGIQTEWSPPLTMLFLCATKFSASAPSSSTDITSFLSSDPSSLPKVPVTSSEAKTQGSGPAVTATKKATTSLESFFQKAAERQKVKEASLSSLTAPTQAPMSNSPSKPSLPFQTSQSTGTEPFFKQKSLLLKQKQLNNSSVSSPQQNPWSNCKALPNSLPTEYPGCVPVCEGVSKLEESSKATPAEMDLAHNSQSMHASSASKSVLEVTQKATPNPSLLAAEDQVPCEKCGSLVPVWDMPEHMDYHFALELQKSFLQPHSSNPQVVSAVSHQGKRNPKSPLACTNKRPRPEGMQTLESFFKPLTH
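Pol eta (10 nM) was preincubated with compounds for 15 min at room temperature, after which fluorescent replication substrate (50 nM final) was added to start the reaction. Fluorescence was read kinetically at 0 and 10 min.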
POLI inh = DNA polymerase iota (human) inhibition. Q9UNA4. Pol iota fluorescent replication assay, 10 min. Potency, µM (highest dose often 115 µM), without a hit: at the top dose activity, negative = inhibition, usual class: inhibitors. 390,000 compounds, 1% hits. AID 588590; further: potency means the concentration at half of the fitted maximal effect
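Pol iota at 10 nM preincubated 15 min with compounds at room temperature; reaction started with fluorescent substrate, 50 nM final. Fluorescence read kinetically at 0 and 10 min; buffer-only wells as negative control.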
GALK confirm = confirmation of human galactokinase (GALK) inhibitors; shares compounds with Pol eta inh-1; purified GALK, Kinase-Glo ATP depletion luminescence; Potency, µM (doses to about 115 µM), for inactives: at the highest dose activity, negative = inhibition, actives largely listed as inhibitors; 150 compounds, 70% hits; AID 2015
Redox cycling = generates H2O2 by redox cycling, flagging GALK artifacts; shares compounds with Pol eta inh-1; Phenol red-HRP H2O2 redox cycling, absorbance 600 nm; Potency, µM (highest dose often 115 µM), for inactives: at the highest dose activity change, negative = H2O2 signal, actives largely listed as inhibitors; 150 compounds, 40% hits
HEK293 tox = counter-screen for GALK inhibitors: HEK293 cell cytotoxicity | HEK-293 viability, ATP luminescence (CellTiter-Glo), 24/48 h | shares compounds with Pol eta inh-1 | AID 2547 | 170 compounds, 10% hits | Potency, µM (titrated, usually from 46.1 µM), inactives show at the highest dose activity change, negative = cytotoxicity, most hits filed as inhibitors; further: potency means the concentration at half of the fitted maximal effect; on the % scale 0 is the no-effect control and ±100 the full control effect
Pol kappa inh-2 = Pol kappa (human) inhibition, cherry-pick confirmation | shares compounds with Pol eta inh-1 | purified Pol-kappa, fluorescent strand-displacement substrate | Potency, µM, actives largely listed as inhibitors | 920 compounds, 76% hits | AID 720501; further: potency means the concentration at half of the fitted maximal effect
Pol eta inh-2 = Pol eta (human) inhibition, cherry-pick confirmation; shares compounds with Pol eta inh-1; Pol eta primer extension, TAMRA/BHQ fluorescence, 10 min; Potency, µM, usual class: inhibitors; 2,600 compounds, 64% hits; further: potency means the concentration at half of the fitted maximal effect
Starred values were filed as active, the others as inactive; ? = inconclusive; . = not tested or not shown; [ ] = dose if it differs, or a comment. Unless noted, the call rests on the fitted dose curve; in most records, active means well fitted curve in the direction sought with a large enough effect; inconclusive means small, poorly fitted or top-dose-only effect, or another doubt; inactive means no such curve, though single readings can be large; an effect the other way counts as inactive or inconclusive.

SMILES	PI5P4K alpha inh	POLB inh	FEN1 inhibitor	Pol kappa inh-1	Pol eta inh-1	POLI inh	Pol eta inh-2	others
COc1cc(C2Nc3ccc4ccccc4c3C3=C2C(=O)CC(C)(C)C3)ccc1OCC(=O)O (stereo unspecified)	0	13%	14%	-10%	-17%	4%	.
Nc1ccc(C(CC(=O)O)n2cccc2)cc1 (stereo unspecified)	-12	?	12%	45µM*	25µM*	40µM*	34*
COC(=O)c1c(C)[nH]c(C(=O)COc2ccc3ccc(=O)oc3c2)c1C	-5	.	?	-38%	45µM*	?	?
CSCC[C@H](NS(=O)(=O)c1ccc(C(C)=O)cc1)c1nnc2ccccn12	?	79µM*	-11%	-19%	14µM*	-21%	67*
CN1CCN(CCCNC(=O)c2cc3c(-c4ccc(Cl)cc4)nn(C)c3s2)CC1	1	?	?	-5%	4%	-10%	.
O=C(Nc1ccc(Br)cc1F)C1CCN(c2nc3ccccc3[nH]2)CC1	.	12%	16%	-13%[60.1 µM]	-13%	10%	.
Cc1ccc(S(=O)(=O)N/N=C\c2ccc(C)o2)cc1	.	40µM*	-5%	?	45µM*	?	67*
Cc1ccc(-c2cc(C(=O)NN3CCOCC3)c3cc(Br)ccc3n2)o1	-29	?	-10%	-13%	0%	13%	.
Cc1ccc(N=Cc2cc(Br)cc(Cl)c2O)cc1	-20	12%	-17%	-8%	-3%	?	.
Cc1ccccc1-c1nc(-c2ccccn2)no1	-26	-1%	18%	-5%	-10%	-8%	.
Cc1cccc(/C=C(\C(=O)O)c2ccc(S(=O)(=O)N3CCCC3)s2)c1	-25	.	1%	?	13µM*	?	?	Pol kappa inh-2=34*
NC(=O)C(CC(=O)O)NC(=O)[C@@H]1CCOc2c(I)cc([N+](=O)[O-])cc2C(=O)N[C@@H](CO)C(=O)N[C@@H](Cc2ccc(O)cc2)C(=O)N1 (stereo partly specified)	-1	0%	?	35µM*	20µM*	?	30*
CCCOc1ccc(Cc2nn3c(=O)/c(=C/c4ccco4)sc3nc2=O)cc1	?	25µM*	?	8.9µM*	25µM*	6.3µM*	?
O=C1c2cc(O)cc(O)c2C(=O)c2c1cc(O)c([C@@H](CO)CCO)c2O	-51*	.	?	79µM*	45µM*	?	?
O=[N+]([O-])c1ccc2c(c1)N([O-])C1(CCCCC1)[N+]2=O	-51*	-2%	?	?	22µM*	11µM*	85*
COc1ccc2cc(C(N)=O)c(=Nc3ccc(C)cc3)oc2c1	8	18%	-1%	-11%	-3%	45%	.	GALK confirm=-15%;Redox cycling=-4%;HEK293 tox=?
C=CCN1C(=O)/C(=C/C=C2/N(CC)c3ccc(S(=O)(=O)N(C)C)cc3N2CC)SC1=S	-14	4.5µM*	?	-18%	45µM*	?	38*
Cc1cc(=O)oc2cc(OCC(=O)N3c4ccccc4NC(=O)C3(C)C)ccc12	?	.	-4%	?	56µM*	40µM*	?
CC(C)CN(C)c1nc(N)c(C(=O)N=C(N)N)nc1Cl	.	6%[57.1 µM]	.	.	-4%[57.1 µM]	9%[58.9 µM]	.
CCN(CC)c1ccc(NC(=O)CSc2ccsc2[N+](=O)[O-])c(C)c1	?	25µM*	2%	?	45µM*	?	?	Pol kappa inh-2=60*
COc1cc(OC)c2ccc(=O)oc2c1C(CC(=O)N1CCCC1)c1ccc2c(c1)OCO2 (stereo unspecified)	?	45µM*	-16%	50µM*	?	71µM*	?
Cc1ccc(/C=N/NS(=O)(=O)c2ccc([N+](=O)[O-])cc2)o1	1	-13%	3%	-12%	-8%	1%	.
O=c1nc2s/c(=C\c3ccc(-c4ccccc4[N+](=O)[O-])o3)c(=O)n2nc1-c1ccccc1	?	5µM*	-3%	-3%	?	7%	76*
N/C(=N\N=C\c1ccc(Cl)cc1)N/N=C/c1ccc(Cl)cc1	.	.	.	3%[19.4 µM]	.	.	.
O=C(Nc1ccc(S(=O)(=O)N(Cc2ccccc2)c2ccccc2)cc1)c1ccc([N+](=O)[O-])cc1	.	-25%	4%	-6%	-4%	5%	.
SMILES	PI5P4K alpha inh	POLB inh	FEN1 inhibitor	Pol kappa inh-1	Pol eta inh-1	POLI inh	Pol eta inh-2	others
O=C(N[C@@H]1c2ccccc2CC[C@@H]1OCc1ccccc1)c1ccc(C(F)(F)F)cc1	8	.	16%	6%	-1%	9%	.
O=c1c(C(c2ccc(O)cc2)c2c(O)nc3n(c2=O)CCS3)c(O)nc2n1CCS2	-59*	3%	-2%	-40%	20µM*	-26%	?
Cc1nc(-c2cccc(NC(=O)c3ccc(-n4cccn4)cc3)c2)cs1	2	.	15%	-22%	-7%	-4%	.
O=C1NN(c2ccc(Br)cc2)C(=O)/C1=C\c1ccc(O)cc1O	?	3%	-19%	-38%	4%	?	.	GALK confirm=47µM*;Redox cycling=-3%;HEK293 tox=-4%
CCCC(=O)OCCNc1cc(Sc2nccn2C)c2nonc2c1[N+](=O)[O-]	-5	19%	-25%	-8%	-13%	?	.
CC(=O)COc1ccc2oc(=O)cc(-c3cc4ccccc4o3)c2c1	-9	10%	?	-2%	-20%	-5%	.
Cc1ccc(/C=C/C(=O)NCc2ccc(S(N)(=O)=O)cc2)o1	?	-28%	-3%	-14%	?	?	.
CSc1nnc(-c2cc3c(s2)-c2ccccc2CC3)o1	30	-1%	-3%	-12%	-19%	10%	.
